Experimental data as given in the supplement of paper PMC12669032.
Unmarked numbers belong to inactive results.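 The calls were made as follows: active = AUC reduced over 20% with Padj below 0.05 in at least 2 of 3 replicates; inactive = otherwise.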

Experiments:
Assay in all cases: growth AUC relative to DMSO control (median of replicates) (fraction); higher = more growth (less inhibition), active = hit call of the paper
Conditions in all cases: 20 µM; 24 h
Akkermansia muciniphila = test system: Akkermansia muciniphila
Outline: (§1)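 Starting at OD600 0.05, gut bacterial monocultures in mGAM were grown anaerobically at 37 °C with 20 µM compound (1% DMSO) under pierced gas-permeable seals. OD600 was read every hour for 24 h, and the lowest OD of each curve was set to 0. Area under the growth curve was normalised to the plate median of solvent-only wells, or to row and column medians on the industrial chemical plate, and the median of three biological replicates grown on separate days is given.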

Bacteroides caccae = test system: Bacteroides caccae
Outline: as §1

Bacteroides clarus = test system: Bacteroides clarus
Outline: as §1

Bacteroides dorei = test system: Bacteroides dorei
Outline: as §1

Bacteroides stercoris = test system: Bacteroides stercoris
Outline: as §1

[1] = test system: Bacteroides thetaiotaomicron
Outline: as §1

Bacteroides uniformis = test system: Bacteroides uniformis
Outline: as §1

[2] = test system: Bifidobacterium longum subsp. longum
Outline: as §1

Clostridium difficile = test system: Clostridium difficile
Outline: as §1

Collinsella aerofaciens = test system: Collinsella aerofaciens
Outline: as §1

Coprococcus comes = test system: Coprococcus comes
Outline: as §1

Escherichia coli ED1a = test system: Escherichia coli ED1a
Outline: as §1

Escherichia coli IAI1 = test system: Escherichia coli IAI1
Outline: as §1

Eubacterium rectale = test system: Eubacterium rectale
Outline: as §1

[3] = test system: Fusobacterium nucleatum subsp. animalis
Outline: as §1

Lactobacillus gasseri = test system: Lactobacillus gasseri
Outline: as §1

Lactobacillus paracasei = test system: Lactobacillus paracasei
Outline: as §1

Odoribacter splanchnicus = test system: Odoribacter splanchnicus
Outline: as §1

[4] = test system: Parabacteroides distasonis
Outline: as §1

Parabacteroides merdae = test system: Parabacteroides merdae
Outline: as §1

| Compound | growth AUC (Akkermansia muciniphila) | growth AUC (Bacteroides caccae) | growth AUC (Bacteroides clarus) | growth AUC (Bacteroides dorei) | growth AUC (Bacteroides stercoris) | growth AUC [1] | growth AUC (Bacteroides uniformis) | growth AUC [2] | growth AUC (Clostridium difficile) | growth AUC (Collinsella aerofaciens) | growth AUC (Coprococcus comes) | growth AUC (Escherichia coli ED1a) | growth AUC (Escherichia coli IAI1) | growth AUC (Eubacterium rectale) | growth AUC [3] | growth AUC (Lactobacillus gasseri) | growth AUC (Lactobacillus paracasei) | growth AUC (Odoribacter splanchnicus) | growth AUC [4] | growth AUC (Parabacteroides merdae) |
| --- | --- | --- | --- | --- | --- | --- | --- | --- | --- | --- | --- | --- | --- | --- | --- | --- | --- | --- | --- | --- |
| CCS(=O)(=O)Oc1ccc2c(c1)C(C)(C)CO2 | 0.972 | 1 | 0.967 | 1.01 | 1.01 | 0.99 | 1.01 | 1.04 | 1.03 | 1.01 | 1.08 | 1.02 | 1.02 | 0.83 | 0.966 | 1.06 | 1 | 1.07 | 1.03 | 0.963 |
| Nc1c(Cl)c(Cl)c(Cl)c(Cl)c1Cl | 0.856 | 0.897 | 0.935 | 0.956 | 0.945 | 0.968 | 0.981 | 0.949 | 0.988 | 1 | 0.958 | 0.986 | 0.95 | 1.01 | 0.983 | 0.972 | 0.869 | 0.993 | 1.04 | 0.971 |
| Cc1cnc2c(C(=O)O)c(Cl)ccc2c1 | 0.939 | 0.996 | 0.986 | 1.03 | 1.03 | 0.995 | 1.04 | 0.967 | 0.995 | 1.01 | 0.983 | 0.977 | 0.987 | 0.934 | 0.952 | 0.952 | 1.05 | 0.968 | 0.967 | 1.01 |
| CO/C=C(/C(=O)OC)c1ccccc1COc1cccc(C(F)(F)F)n1 | 0.949 | 0.984 | 0.945 | 0.995 | 0.91 | 0.936 | 0.927 | 0.983 | 1.01 | 0.978 | 0.993 | 0.989 | 0.997 | 0.937 | 0.948 | 0.975 | 1.02 | 0.964 | 0.558 (active) | 0.924 |
| CCOP(=S)(OCC)Oc1ccc([N+](=O)[O-])cc1 | 1.09 | 0.963 | 1 | 1.02 | 1.05 | 0.972 | 0.959 | 1.03 | 1 | 1.03 | 0.997 | 1 | 0.979 | 1.09 | 1.11 | 0.98 | 1.04 | 1.02 | 0.964 | 0.994 |
| CNC(=O)/C=C(\C)OP(=O)(OC)OC | 1.05 | 1.03 | 0.991 | 1.02 | 1.09 | 1.01 | 1.01 | 0.947 | 1.04 | 1.04 | 1.05 | 1.05 | 1.02 | 0.999 | 1.02 | 1.03 | 1.06 | 0.989 | 1.03 | 1.01 |
| COc1cc(OC)nc(NC(=O)[N-]S(=O)(=O)c2ncccc2OCC(F)(F)F)n1.[Na+] | 1.07 | 0.973 | 0.982 | 0.995 | 0.888 | 0.77 (active) | 1.02 | 1.07 | 1 | 1 | 0.957 | 0.993 | 0.982 | 1.04 | 1.08 | 0.9 | 1.04 | 0.932 | 1.03 | 0.974 |
| COc1nc(NC(C)C)nc(NC(C)C)n1 | 1.01 | 1.04 | 0.993 | 0.994 | 0.979 | 1.02 | 1.02 | 1.02 | 0.98 | 0.995 | 1.01 | 1.01 | 1.02 | 0.97 | 0.885 | 0.984 | 1.01 | 1.03 | 1.03 | 1.02 |
